# Compound activity from PubChem BioAssay.
# RORg inh – inhibitors of mouse ROR gamma transcriptional activity; P51450; Drosophila S2 Gal4-RORgamma UAS-luciferase reporter, 20 h; Potency, µM (titrated, usually from 53.6 µM), for inactives: top-dose activity change, negative = inhibition, most hits filed as inhibitors; hit rate 5.4% among 310,000; AID 2551; further: on the % scale 0 is the no-effect control and ±100 the full control effect; nearly all actives have a fitted effect of over 60% in size
#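 In this cell-based reporter format, copper sulfate (700 uM final) drives Gal4–ROR gamma fusion expression from a metallothionein promoter in Drosophila Schneider cells; compounds preincubated 1 hr, reporter read after 20 hr at ambient temperature.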
# GLP1R inv ag – GLP-1 receptor (human) inverse agonism. Potency, µM (doses to about 38.3 µM), for the others: at the top dose activity change, negative = inhibition, actives largely listed as inhibitors. HEK293 GLP-1R CRE-luciferase, luminescence, 24 h; GLP-1R form is constitutively active. P43220. hit rate 1.6% among 410,000; further: on the % scale 0 is the no-effect control and ±100 the full control effect; nearly all actives have a fitted effect of over 55% in size
# Target sequence (P43220 whole entry, looked up): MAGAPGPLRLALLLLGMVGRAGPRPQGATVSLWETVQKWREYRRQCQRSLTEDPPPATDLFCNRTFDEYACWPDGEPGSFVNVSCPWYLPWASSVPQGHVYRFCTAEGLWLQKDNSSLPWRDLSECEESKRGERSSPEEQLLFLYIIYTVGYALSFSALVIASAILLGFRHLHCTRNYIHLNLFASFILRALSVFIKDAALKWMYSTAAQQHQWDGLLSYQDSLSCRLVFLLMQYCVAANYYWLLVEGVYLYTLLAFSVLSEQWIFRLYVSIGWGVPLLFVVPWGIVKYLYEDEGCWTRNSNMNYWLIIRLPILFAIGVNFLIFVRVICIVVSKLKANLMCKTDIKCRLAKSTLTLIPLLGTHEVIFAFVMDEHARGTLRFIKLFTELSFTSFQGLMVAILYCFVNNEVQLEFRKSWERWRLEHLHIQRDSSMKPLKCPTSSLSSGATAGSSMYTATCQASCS
#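 Seeding at 200 cells/uL, 12 h culture, 24 hr compound treatment, then luciferase reagent and a luminescence read; cells are HEK293 stably expressing a constitutively active GLP-1R plus cAMP-responsive luciferase.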
# GLP1R cytotox – cytotoxicity in counter-screen for GLP-1R inverse agonists; Potency, µM (series often up to 38.3 µM), for the others: top-dose activity change, negative = inhibition, usual class: inhibitors; HEK293 cAMP-luciferase reporter cells, luminescence, 24 h; hit rate 0.13% among 410,000;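 further: loss of luciferase light is scored as toxicity; on the % scale 0 is the no-effect control and ±100 the full control effect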
#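 Here, cytotoxicity is scored as loss of luminescence. The MLSMR collection was tested on cells seeded in medium containing 10% Nu serum, with a 24 hr compound exposure preceded by 12 hours of culture.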
# Gal4-VP16 FLuc – counter-screen for ROR gamma inhibitors: Gal4-VP16 reporter; Drosophila S2 Gal4-VP16 UAS-luciferase, luminescence, 20 h; Potency, µM (series often up to 53.6 µM), for inactives: at the top dose activity, negative = inhibition, hits mostly inhibitors; hit rate 3.5% among 310,000; AID 2546;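 further: Gal4-VP16 expression switched on by copper sulfate through the metallothionein promoter; on the % scale 0 is the no-effect control and ±100 the full control effect; nearly all actives have a fitted effect of over 50% in size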
# GLP-1R agonist – GLP-1 receptor (human) agonism; HEK293 GLP-1R CRE-luciferase, luminescence, 4-6 h; cells express a hypersensitive GLP-1R form; P43220; hit rate 0.007% among 380,000; AID 624172; Potency, µM (highest dose often 45.6 µM), for the others: at the highest dose activation, usual class: activators; further: % of control where 0% means no effect
# Numbers without * were called inactive; ? = inconclusive; . = not tested or not shown; [ ] = remark or other dose. Most compounds without a hit are left out; they make up all but 5.9% or so of the library. The call rests on the fitted dose curve; in most records, active means well fitted curve in the direction sought with a large enough effect; inconclusive means small, poorly fitted or top-dose-only effect, or another doubt; inactive means no such curve, though single readings can be large; an effect the other way counts as inactive or inconclusive. Potency means the concentration at half of the fitted maximal effect.
SMILES,RORg inh,GLP1R inv ag,GLP1R cytotox,Gal4-VP16 FLuc,GLP-1R agonist
CC1=CC2=NC(=O)/C(=C/c3cccn3Cc3ccccc3)C(=N)N2O1,13µM*,?,-7%,?,14%
O=C(c1ccccc1)c1cc(-c2ccccc2)on1,?,?,-8%,11µM*,-35%
CCN1CCN(C(c2cccs2)C(C)NC(=S)Nc2cccc(C)c2C)CC1 (stereo not given),11µM*,-8%,-7%,-3%,10%
C=CCn1c(CCC)nc2ccccc21,-2%,-9%[0.307 µM],4%[0.307 µM],-7%,-3%
CN(C)S(=O)(=O)N(CC(=O)NCCSCc1ccc(Cl)cc1Cl)c1ccccc1,.,?,2%,.,19%
CCOC(=O)c1c(C)[nH]c(C)c1S(=O)(=O)N1CCCC(C(=O)N2CCN(c3cccc(Cl)c3)CC2)C1 (stereo not given),.,12%,-17%,.,.
Cc1ccc(S(=O)(=O)/N=C2\C=C(Nc3cccc(C(=O)O)c3)C(=O)c3ccccc32)cc1,16µM*,15%,?,?,-1%
Cc1ccc(N=Nc2c(C)[nH]n(C(N)=S)c2=O)cc1C,0.22µM*,0.5µM*,?,1.1µM*,-4%
O=C(NC(=S)NNC(=O)c1ccccc1O)c1ccc(F)cc1,-44%[1.91 µM],-4%,1%,?,0%
CCN(CC)CCn1c(-c2ccccc2)nc2c(NCCO)nc(C)nc21,-27%,.,.,-5%,.
c1ccc2sc(NCC3CCCO3)nc2c1 (stereo not given),-42%,23%,-4%,-8%,10%
CCOc1cccc(C(=O)Nc2ccc3oc(Cc4ccc(Cl)cc4)nc3c2)c1,36%,2.2µM*,-29%,-2%,-3%
Cc1c(C(=O)NCCSCc2c(F)cccc2Cl)cnn1-c1ccc(Cl)cc1,30%,10µM*,0%,-19%,17%
Fc1ccc(NC(=S)NCCc2ccccc2)c(F)c1F,-5%,?,5%,-6%,2%
COc1ccc(OC2C=CC(C#Cc3ccc(C(C)(C)C)cc3)OC2CO)cc1 (stereo not given),-1%[10 µM],.,.,-28%[10 µM],.
CCOc1ccccc1NC(=O)C1=C(C)NC(=S)NC1c1cccs1 (stereo not given),6.3µM*,25%,-10%,20µM*,0%
CN(Cc1ccc(OCC(O)CN2CCCCC2)cc1)Cc1ccnc2ccccc12 (stereo not given),7.1µM*,?,-23%,6.3µM*,8%
Cc1ccc(N)c(Cl)c1,15%,.,.,19%,.
Cc1ccc(-c2cc(C(=O)O)n(Cc3ccccc3)n2)cc1,.,6%,3%,.,.
NC(=O)c1ccccc1N/C=C/C(=O)c1ccc(F)cc1,0.56µM*,-27%,2%,?,-8%
CCCCCCCCCCOC(=O)C[N+](C)(C)C/C=C(/C)Cl,14%,?,5%,22µM*,-6%
COC(=O)c1ccc(/C=C/c2ccc3cccc(OC(C)=O)c3n2)cc1,5.6µM*,-30%,-18%,3.5µM*,-7%
O=C1c2ccc3c4c(ccc(c24)C(=O)N1CCCCO)C(=O)N(CCCCO)C3=O,8.9µM*,?,-21%,2%[10 µM],-2%
O=C(CC(c1cccs1)N1Cc2ccccc2C1=O)Nc1ccc(F)c(Cl)c1 (stereo not given),.,-12%,1%,.,-2%
Cc1ccc(OCCSc2ncnc3sc(C)c(C)c23)cc1C,11µM*,2%,-12%,-15%,-15%
SMILES,RORg inh,GLP1R inv ag,GLP1R cytotox,Gal4-VP16 FLuc,GLP-1R agonist
COc1cccc(NC(=S)NCc2ccc(F)cc2)c1,?,-10%,?,7.1µM*,-1%
Cc1ccc(-c2nc3cc(N)ccc3o2)c(C)c1,11µM*,0%,19%,-23%,0%
Cc1cccc(NC2=C(Cl)C(=O)OC2OC(C)C)c1 (stereo not given),-4%,?,-2%,29%,11%
COc1cccc(/C=N/NC(=O)c2cc3c(OC)ccc(OC)c3[nH]2)c1O,1.6µM*,?,-23%,2.8µM*,7%
Cc1ccc2c(CNCCc3ccccc3)c(C(=O)O)n(Cc3ccccc3C)c2c1,.,-7%,0%,.,.
COc1ccc2c(c1)c(=O)c(C(=O)c1ccc(F)cc1)cn2CC(=O)Nc1ccc2c(c1)OCO2,.,14%,8%,.,1%
O=c1[nH]c(CSc2nnc(Cc3ccccc3)o2)nc2ccccc12,1%,8%,-2%,-1%[10 µM],-1%
CCCCNC(=O)Nc1ccccc1CC,6%,-17%,-1%,-2%,-8%
O=C(Nc1nnc(C2=COCCO2)o1)c1ccc(S(=O)(=O)N2CCCC2)cc1,17%,17%,-6%,-7%,0%
CCOC(=O)C1(Cc2cccc(OC)c2)CCN(Cc2ccc(OC)c(OC)c2)CC1,43%,?,-18%,1%,5%
COCCn1c(C)cc(O)c(C(c2ccccc2Cl)N2CCN(c3ccccc3)CC2)c1=O (stereo not given),.,-9%,14%,.,.
Cc1ccc(NC(=O)Cn2c(=O)n(Cc3ccco3)c(=O)c3sc4ccccc4c32)cc1C,.,-4%,0%,.,-1%
CCOC(=O)c1c(S(=O)(=O)N2CCCC(C(=O)N3CCN(c4ccc(F)cc4)CC3)C2)c(C)n(C)c1C (stereo not given),.,-3%,-14%,.,.
OC[C@@H]1O[C@H](O)[C@H](O)[C@@H](O)[C@@H]1O,10%,.,.,7%,.
Cn1nnc(NC(=S)NC(=O)/C=C/c2ccco2)n1,2%,13%,-37%,-8%,0%
COc1cccc(/C=N\NC(=O)c2ccc(Cn3cc(Br)c([N+](=O)[O-])n3)o2)c1O,3%,-9%,-21%,0.28µM*,9%
Clc1ccc(-c2csc3ncnc(NCCN4CCOCC4)c23)cc1,-1%,3.2µM*,67%,-10%,3%
O=C(ONc1ccc(N=NC(=O)c2ccccc2O)cc1)c1ccccc1,7.1µM*,?,?,6%[0.365 µM],8%
COc1ccc(S(=O)(=O)NCC(c2ccco2)N2CCN(c3ccccc3F)CC2)cc1OC (stereo not given),.,-17%,-12%,.,.
Cc1ccc(NC(=S)NC(=O)C2CCC2)cc1C,2.2µM*,?,?,2.8µM*,-1%
O=C(Cn1c(=O)c2cccn2c2ccc(F)cc21)N1CCN(c2ccccc2)CC1,.,0%,6%,.,.
COc1cccc(C2=NN(C(=O)c3ccccc3)C(O)(C(F)(F)F)C2)c1 (stereo not given),10µM*,?,-16%,?,1%
Cc1ccc(Nc2nc3ccccc3c(=O)s2)cc1,6.3µM*,17%,0%,11µM*,4%
